# Pf Dd2 inh: inhibitors of Plasmodium falciparum Dd2 growth | P. falciparum Dd2 growth, SYBR Green, 72 h; hits give low values | activity change, % at 10 µM | AID 1159554 | 94,000 tested, 2.3% active; in the data active = activity change below about -80%; inconclusive = no clear call, values can overlap the other calls
# T cruzi growth-1: inhibitors of T. cruzi proliferation; T. cruzi beta-gal in NIH3T3, GalScreen luminescence, 90 h; 77,000 tested, 5.9% active; inhibition, % at 8.34 µM;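 active = mean inhibition above about 93%, with at least 55% of replicates each passing it, limit read from the data, passing the limit was not always enough; inconclusive = only one of those two conditions holds; inactive = neither condition holds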
# C diff growth: inhibitors of Clostridium difficile growth; Clostridium difficile clinical isolate growth, OD600, 24 h; hits give low values; growth activity, negative = inhibition, % at 16 µg/mL (by protocol); 86,000 tested, 0.25% active;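 active = mean growth activity at or below -80% and every replicate also at or below -80%; inconclusive = mean at or below -80% but some replicate above -80%; inactive = mean growth activity above -80%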;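 note: 0% = DMSO wells and -100% = levofloxacin 16 µg/mL wells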
# T cruzi growth-2: Trypanosoma cruzi proliferation inhibition. T. cruzi beta-gal in NIH3T3, GalScreen luminescence, 90 h. inhibition, % at 8.35 µM. shares compounds with T cruzi growth-1. 5,600 tested, 72% active;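 active = mean replicate inhibition above about 95% and at least 55% of replicates individually reaching it, limit read from the data; inconclusive = only one of the two criteria is met; inactive = neither criterion is met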
# T cruzi growth-3: blocks T. cruzi growth in NIH3T3 host cells | shares compounds with T cruzi growth-1 | T. cruzi beta-gal in NIH3T3, GalScreen luminescence, 90 h | inhibition, % at 2.09 µM | 5,600 tested, 21% active | AID 651740;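 active = mean inhibition above about 95%, with at least 55% of replicates also reaching it, limit read from the data; inconclusive = meets just one of the two conditions; inactive = meets neither condition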;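 note: plate controls were neutral control median for no effect and positive control median for full effect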
# NIH3T3 tox: cytotoxicity in mouse NIH/3T3 fibroblasts. NIH/3T3 viability, CellTiter-Glo ATP luminescence, 90 h. shares compounds with T cruzi growth-1. cytotoxicity (signal decrease), % at 8.35 µM. 5,600 tested, 14% active;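 active = mean signal decrease across replicates above about 35% based on untreated-well scatter, with enough replicates individually passing, limit read from the data; inconclusive = no rule stated though some were filed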;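 note: 0% = median of neutral control wells and 100% = median of positive control wells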
# 3T3 cytotox 2: cytotoxicity in mouse NIH/3T3 fibroblasts | 5,600 tested, 56% active | AID 651744 | NIH/3T3 viability, CellTiter-Glo ATP luminescence, 90 h | inhibition, % at 24.9 µM | shares compounds with T cruzi growth-1;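 active = mean loss of cell viability signal at or above a set limit, and enough replicates individually reaching it; inconclusive = meets only the mean limit or only the replicate share; inactive = meets neither condition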;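 note: 0% = median of neutral control wells and 100% = median of positive control wells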
# * = called active by the depositor; ? = inconclusive; . = not tested or not shown. Rows were chosen to be rich in hits. Some 6.7% of all compounds tested hit in one or more screens of this group.
SMILES,Pf Dd2 inh,T cruzi growth-1,C diff growth,T cruzi growth-2,T cruzi growth-3,NIH3T3 tox,3T3 cytotox 2
C[C@@H]1CN([C@H](C)CO)S(=O)(=O)c2ccc(C3=CCCCC3)cc2O[C@H]1CN(C)C(=O)C1CCOCC1,-37.4,.,.,.,.,.,.
CNC[C@@H]1Oc2cc(C#Cc3ccccc3OC)ccc2S(=O)(=O)N([C@@H](C)CO)C[C@H]1C,.,105.3*,-4.0,104.5*,84.3,9.9,103.9*
C[C@@H]1CCCCO[C@H](CN(C)Cc2ccncc2)[C@H](C)CN([C@@H](C)CO)C(=O)c2cc(NS(C)(=O)=O)ccc2O1,30.8,104.0*,0.4,18.6,-10.6,-20.4,-1.6
O=C(C1CCC1)N1CCCCN2[C@H](CO)[C@@H](c3ccc(C#CC4CCCC4)cc3)[C@@H]2C1,13.4,94.5,22.8,.,.,.,.
COc1ccccc1S(=O)(=O)N(C)C[C@@H]1OCc2ccccc2-c2c(n(C)c3ccccc23)C(=O)N([C@H](C)CO)C[C@H]1C,-70.5,52.0,0.0,.,.,.,.
C[C@H]1CCCCO[C@@H](CN(C)Cc2ccccc2)[C@@H](C)CN([C@@H](C)CO)C(=O)c2cc(NS(=O)(=O)c3ccc(Cl)cc3)ccc2O1,-51.1,110.3*,0.7,100.4*,55.0,12.2,102.9*
C[C@@H]1CCCCO[C@H](CN(C)Cc2ccc(C(F)(F)F)cc2)[C@@H](C)CN([C@@H](C)CO)C(=O)c2cc(NC(=O)C3CCCCC3)ccc2O1,-84.6*,?,6.6,95.0*,107.6*,-1.7,26.8*
N#C[C@H]1[C@@H](c2ccc(C#CC3(O)CCCC3)cc2)[C@H](CO)N1C(=O)C1CC1,-27.8,99.7*,13.8,104.0*,94.5,8.1,56.0*
O=C(Nc1ccccc1)N1CCCCN2[C@H](C1)[C@@H](c1ccc(C#Cc3cccnc3)cc1)[C@@H]2CO,-28.5,26.8,24.4,.,.,.,.
C[C@H](CO)N1C[C@H](C)[C@H](CN(C)S(=O)(=O)c2cccs2)Oc2c(NC(=O)Nc3ccc(F)cc3)cccc2C1=O,-29.3,4.0,14.5,.,.,.,.
C[C@@H]1CCCCO[C@H](CN(C)Cc2ccncc2)[C@@H](C)CN([C@@H](C)CO)C(=O)c2cc(NS(=O)(=O)c3cccs3)ccc2O1,-18.5,9.4,1.9,.,.,.,.
C[C@H]1CCCCO[C@H](CN(C)C(=O)Nc2cccc3ccccc23)[C@@H](C)CN([C@@H](C)CO)C(=O)c2cc(NS(=O)(=O)c3ccccc3)ccc2O1,-62.6,.,.,.,.,.,.
CC(C)C#Cc1ccc2c(c1)O[C@H](CN(C)C(=O)Cc1ccccn1)[C@H](C)CN([C@H](C)CO)S2(=O)=O,-22.4,33.3,13.3,.,.,.,.
CC(C)NC(=O)Nc1ccc2c(c1)C(=O)N([C@H](C)CO)C[C@H](C)[C@H](CN(C)Cc1ccc(Cl)c(Cl)c1)OCCCC[C@@H](C)O2,.,.,11.2,.,.,.,.
C[C@@H]1CCCCO[C@H](CN(C)Cc2ccncc2)[C@H](C)CN([C@@H](C)CO)C(=O)c2cc(NC(=O)c3ccccc3)ccc2O1,-31.5,11.8,-3.5,.,.,.,.
C[C@@H]1CN([C@H](C)CO)C(=O)c2cc(NS(=O)(=O)c3ccc(Cl)cc3)ccc2O[C@@H](C)CCCCO[C@@H]1CN(C)Cc1ccncc1,-51.7,7.4,-6.1,.,.,.,.
CN1C(=O)c2cc(NC(=O)c3ccccc3)ccc2OC[C@@H]2O[C@H](CC(=O)NC3CCCC3)CC[C@H]21,-23.5,8.2,-4.9,.,.,.,.
O=C(C[C@@H]1C[C@H]2c3cc(NC(=O)NC4CCCC4)ccc3O[C@H]2[C@H](CO)O1)NCc1ccc(-c2ccccc2)cc1,-18.5,100.4*,-3.8,104.8*,?,-11.5,51.4*
C[C@@H]1CCCCO[C@@H](CN(C)Cc2ccc(Cl)c(Cl)c2)[C@H](C)CN([C@@H](C)CO)C(=O)c2cc(NS(=O)(=O)c3cccs3)ccc2O1,-51.9,?,-2.5,96.5*,107.9*,117.7*,103.4*
COc1ccc(C#Cc2ccc3c(c2)[C@H]2[C@H](CCN2C(=O)c2ccccc2F)[C@H](CO)N3)cc1,-64.5,?,47.4,105.8*,99.0*,42.8*,62.1*
Cc1ccccc1S(=O)(=O)N1[C@H](C#N)[C@H](c2ccc(-c3ccc(F)cc3)cc2)[C@H]1CO,-14.4,101.5*,10.7,100.8*,90.9,?,30.8*
CC(C)CC#Cc1ccc([C@@H]2[C@H](CO)N3CCCCN(C(=O)NC4CCCC4)C[C@@H]23)cc1,-36.4,30.8,18.6,.,.,.,.
O=C(Cc1ccccc1)N1CC[C@@H]2[C@H](CO)Nc3ccc(C#Cc4ccccc4)cc3[C@@H]21,-74.7,81.4,-4.7,.,.,.,.
Cc1cccc(-c2ccc([C@@H]3[C@@H](CO)N4CCCCN(C(=O)c5ccc6c(c5)OCO6)C[C@@H]34)cc2)c1,-11.4,54.9,-3.7,.,.,.,.
N#Cc1ccc(-c2ccc3c(c2)[C@@H]2[C@@H](CCN2C(=O)c2ccncc2)[C@H](CO)N3)cc1,-11.2,76.9,-6.5,.,.,.,.
SMILES,Pf Dd2 inh,T cruzi growth-1,C diff growth,T cruzi growth-2,T cruzi growth-3,NIH3T3 tox,3T3 cytotox 2
COc1ccc(S(=O)(=O)N(C)C[C@H]2Oc3cc(C#CC4CCCCC4)ccc3S(=O)(=O)N([C@@H](C)CO)C[C@H]2C)cc1,-77.9,79.7,.,.,.,.,.
C[C@@H]1CN([C@H](C)CO)S(=O)(=O)c2ccc(C3=CCCC3)cc2O[C@H]1CN(C)Cc1cccnc1,-7.6,100.9*,6.5,93.0,76.5,?,35.6*
O=C(C[C@@H]1CC[C@@H]2[C@H](COC[C@@H](O)CN2C(=O)Nc2cc(Cl)cc(Cl)c2)O1)N1CCCCC1,5.9,78.7,.,.,.,.,.
COc1ccc(S(=O)(=O)Nc2ccc3c(c2)CC(=O)N([C@H](C)CO)C[C@H](C)[C@@H](CN(C)C(=O)Nc2ccccc2)O3)cc1,8.3,5.0,-0.9,.,.,.,.
O=C(N[C@H]1CC[C@@H](CCn2cc(Cc3ccccc3)nn2)O[C@@H]1CO)c1cnccn1,-2.5,-9.5,0.2,.,.,.,.
CO[C@@H]1CN(C)C(=O)c2cc(NC(=O)CC(F)(F)F)ccc2OC[C@H](C)NC[C@@H]1C,44.0,.,1.9,.,.,.,.
C[C@H]1CCCCO[C@@H](CN(C)S(=O)(=O)c2ccccc2)[C@@H](C)CN([C@@H](C)CO)C(=O)c2cc(NC(=O)c3ccccc3)ccc2O1,-67.7,24.3,.,.,.,.,.
O=S(=O)(N[C@H]1CC[C@@H](CCn2cc(-c3cccnc3)nn2)O[C@@H]1CO)c1ccc(F)cc1,8.3,-10.9,1.5,.,.,.,.
CCCNC(=O)N1CC2(CN(C)C2)c2c(n(C)c3cc(OC)ccc23)[C@@H]1CO,17.0,.,-5.4,.,.,.,.
N#C[C@H]1[C@@H](c2ccccc2)[C@H](CO)N1C(=O)CCN1CCCCC1,7.0,-51.2,-14.2,.,.,.,.
CO[C@H]1CN(C)C(=O)c2ccc(NC(=O)Cc3ccccc3)cc2OC[C@H](C)N(C)C[C@@H]1C,-1.7,.,-2.8,.,.,.,.
CC=Cc1ccc2n(c1=O)C[C@@H]1[C@@H](CO)[C@H](C(=O)NCC3CC3)N(CCC(F)(F)F)[C@H]21 (mixture of isomers),-20.1,111.4*,0.8,-47.2,3.0,-10.4,6.4

# Screening data deposited in PubChem BioAssay by Broad Institute.
